Screening data from PubChem.
Hits are enriched below; roughly 1% of the tested compounds scored in any of these assays.
KCNH2 3.1 inh – blocks the human KCNH2 3.1 channel isoform; hit rate 0.95% among 340,000; activity change, % (tested at about 1.8 µM); U2OS KCNH2 3.1, thallium flux FluxOr; stronger effect = lower value;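 active = maximum activity change below -70%; inconclusive = maximum activity change from -70% to -50%; inactive = maximum activity change above -50%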;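 also: thallium influx rate constant from kinetic fluorescence after stimulation buffer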
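We transduce U2OS cells with the mutant 3.1 virus, culture them overnight, load FluxOr with Red40 quencher for 45 min, then add stimulation buffer and read kinetically for 2 min to derive a normalized rate constant.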
hERG WT inh – blocks the wildtype human KCNH2 potassium channel; hit rate 0.37% among 340,000; Q12809; U2OS, BacMam KCNH2, thallium flux FluxOr; stronger effect = lower value; activity change, % at 1.84 µM; AID 720551;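 active = maximum activity change below -70%; inconclusive = maximum activity change between -70% and -50%; inactive = maximum activity change above -50%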
Target sequence (Q12809 whole entry, looked up): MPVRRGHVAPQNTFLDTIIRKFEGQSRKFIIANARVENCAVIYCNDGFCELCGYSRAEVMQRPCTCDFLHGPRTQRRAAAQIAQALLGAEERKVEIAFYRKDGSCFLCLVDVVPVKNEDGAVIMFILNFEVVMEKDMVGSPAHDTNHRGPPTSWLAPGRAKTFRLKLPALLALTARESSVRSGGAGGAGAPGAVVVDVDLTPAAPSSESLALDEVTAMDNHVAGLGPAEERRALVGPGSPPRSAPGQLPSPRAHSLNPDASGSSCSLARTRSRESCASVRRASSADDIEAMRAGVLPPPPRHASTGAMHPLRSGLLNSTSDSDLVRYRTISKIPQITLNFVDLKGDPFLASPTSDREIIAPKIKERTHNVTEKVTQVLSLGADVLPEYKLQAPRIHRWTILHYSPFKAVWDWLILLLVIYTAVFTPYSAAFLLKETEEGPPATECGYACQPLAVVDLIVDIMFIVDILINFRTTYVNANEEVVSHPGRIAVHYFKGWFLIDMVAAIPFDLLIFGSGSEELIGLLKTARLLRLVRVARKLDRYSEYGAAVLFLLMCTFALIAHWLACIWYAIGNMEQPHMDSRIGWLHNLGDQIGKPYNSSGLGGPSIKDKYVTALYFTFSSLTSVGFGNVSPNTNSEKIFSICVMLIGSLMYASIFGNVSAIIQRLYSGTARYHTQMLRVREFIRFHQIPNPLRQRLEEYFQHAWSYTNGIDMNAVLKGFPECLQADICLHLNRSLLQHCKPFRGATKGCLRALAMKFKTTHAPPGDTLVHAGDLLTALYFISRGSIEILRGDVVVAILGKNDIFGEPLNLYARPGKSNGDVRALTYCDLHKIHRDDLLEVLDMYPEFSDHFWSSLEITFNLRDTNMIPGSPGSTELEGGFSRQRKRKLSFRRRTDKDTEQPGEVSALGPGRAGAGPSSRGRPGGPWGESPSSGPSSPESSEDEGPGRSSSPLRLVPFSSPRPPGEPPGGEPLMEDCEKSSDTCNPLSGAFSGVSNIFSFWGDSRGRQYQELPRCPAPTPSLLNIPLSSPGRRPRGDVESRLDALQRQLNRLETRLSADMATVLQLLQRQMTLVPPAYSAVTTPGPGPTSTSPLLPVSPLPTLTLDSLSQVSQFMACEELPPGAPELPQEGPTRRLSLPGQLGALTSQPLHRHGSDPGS
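U2OS cells transduced with wild-type KCNH2 virus are loaded with FluxOr dye for 45 min, and thallium flux is measured in kinetic reads before and after stimulation buffer. Rate constants are normalized to DMSO controls.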
TRPML1 blocker – blocks the human TRPML1 channel; TRPML1-inducible cells, Ca2+ dye fluorescence, FDSS; stronger effect = lower value; inhibition of EC80 agonist-evoked calcium signal; activity change, negative = inhibition, % (no concentration beside the values); hit rate 0.02% among 390,000; AID 624415; in the data active = activity change below about -50%; inconclusive = between about -30% and that limit;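 also: stimulus is agonist 54-4 at its EC80 concentration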
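Tet-induced TRPML1-DL cells loaded with Ca8 no-wash calcium dye were read kinetically on FDSS. Compound addition was followed by EC80 agonist 54-4 (4 uM final); inhibition was read over 110 s.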
Glioma ERSR ind – induces the endoplasmic reticulum stress response in human glioma cells. U87-MG GRP78 promoter luciferase reporter, 16 h. Potency, µM, usual class: activators. hit rate 0.02% among 420,000. AID 602332; active = well fitted activation curve with a large enough effect; inconclusive = small, poorly fitted or top-dose-only effect; inactive = no such curve, though single readings can be large or run the other way; also: series mostly up to about 76 µM; nearly all actives have a fitted effect of over 35% in size
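Stably transfected U87-MG human glioma cells carrying a GRP78-based luminescent sensor were seeded at 1000 cells/well, pin-dosed with compounds and incubated 16 h. Luciferase reagent was then added, and end-point luminescence was read after 10 min at room temperature.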
TRPML1 agonist – agonists of human TRPML1 channel; Q9GZU1; TRPML1-expressing cells, Ca2+ dye fluorescence, FDSS; activation, % (test concentration not listed); hit rate 0.12% among 410,000; in the data active = activation above about 50%; inconclusive = mostly about 30% to 49%
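Agonist activity was taken from a 110 s kinetic Ca2+ dye read on the FDSS after pinning compounds onto TRPML1-DL cells. The cells were seeded at 1,500/well with Tet inducer, incubated about 16 h, then dye-loaded at room temperature.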
TSG101-PTAP inh – blocks PTAP/TSG101 interaction to inhibit HIV-1 budding; 340,000 tested, under 10 active; Fluorescence polarization, FITC-PTAP peptide / Tsg101 binding; Q99816; Potency, µM (series often up to 115 µM), hits mostly inhibitors; AID 493005; active = well fitted inhibition curve with a large enough effect in the main read-out, with a control signal flat, not every such curve was filed as active; inconclusive = small, poorly fitted or top-dose-only effect, or effect the other way, or a change in a side signal; inactive = no such curve, though single readings can be large or run the other way
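Tsg101 binding domain (10 uM final) was mixed with compound and a FITC-labeled PTAP peptide (50 nM final) in HEPES pH 7.5 buffer with NaCl, Tween 20, EDTA and TCEP; fluorescence polarization was read after 20 min at r.t.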
A number is an active result; - = inactive; ? = inconclusive; . = no result given.

SMILES	KCNH2 3.1 inh	hERG WT inh	TRPML1 blocker	Glioma ERSR ind	TRPML1 agonist	TSG101-PTAP inh
CC1CCN(CC(=O)Nc2ccc3c(c2)OCO3)CC1	-	-	-	-	-	-
O=C(NCc1ccccn1)c1ccccc1OCc1ccccc1Cl	-	-	-	-	-	.
CN(C)c1ccnc(Nc2ccccc2)c1C#N	-89.6	-	-	-	-	-
Cc1noc(C)c1-c1nc(CSc2ccccc2)no1	-	-	-	-	-	-
CCC(=O)c1ccc(OCC(O)CN(CCc2ccccc2)Cc2ccccc2)cc1 (stereo not drawn)	-70	-	-	-	-	-
CCCC(=O)NC(c1ccccc1)c1ccc2cccnc2c1O (stereo not drawn)	-	-262	-	-	-	-
CC(=O)Nc1ccc(/C=N/N2C(=O)NC(C)(c3ccc(OC(F)F)cc3)C2=O)cc1 (stereo not drawn)	-	-	-	-	50	-
COc1cc(=O)n2c(c1C(=O)NCc1ccco1)CCN(Cc1ccc3nsnc3c1)CC2	.	.	.	-	.	.
COc1ccc(S(=O)(=O)N2CCCCC2)cc1NC(=O)Cc1cccs1	-76	-	-	-	-	-
COc1ccc(NC(=O)CN2CCN(CC(=O)Nc3cc(OC)cc(OC)c3)CC2)cc1	-81	-	-	-	-	-
O=C(NN=C1C2CC3CC(C2)CC1C3)c1ccncc1	-	-182.7	-	-	-	-
CCCCn1c2c(c(=O)n(C)c1=O)C(c1ccc(OC)cc1)N1CCCCCC1=N2 (stereo not drawn)	-75.1	-	-	-	-	-
COc1cccc(Nc2nc(CN3CCOCC3)nc3sc4c(c23)CCCC4)c1	-	-134.5	-	-	-	-
Cc1cc(C)n(-c2nc(-c3ccc(Cl)c(Cl)c3)cs2)n1	-	-124.9	-	-	-	-
NCCCC[C@H](NC(=O)[C@@H]1CCCN1C(=O)[C@@H]1CSSC[C@H](NC(=O)CNC(=O)CNC(=O)CN)C(=O)N[C@@H](Cc2ccc(O)cc2)C(=O)N[C@@H](Cc2ccccc2)C(=O)N[C@@H](CCC(N)=O)C(=O)N[C@@H](CC(N)=O)C(=O)N1)C(=O)NCC(N)=O	.	.	.	-	.	.
COc1ccc(C[C@H]2CN3C(=NC[C@H]3C)N2CCNC(=O)c2ccc(C)c(Br)c2)cc1	-76	-	-	-	-	-
COc1nc(N2CCOCC2)nc(C)c1[N+](=O)[O-]	-	-107	-	-	-	-
Cc1c(C(=O)NCc2nccs2)cnn1-c1ncc2c(n1)-c1ccccc1CC2	.	.	.	-	.	.
O=C(NCc1ccc2c(c1)OCO2)c1ccc(Cl)c(S(=O)(=O)N2CCOCC2)c1	-94	-	-	-	-	-
Cc1cccc(NC(=O)Nc2c(C)n(C)n(-c3ccccc3)c2=O)c1	-	-102.1	-	-	-	-
Cc1ccc(S(=O)(=O)N/N=C2/CC(c3ccccc3)Oc3ccccc32)cc1 (stereo not drawn)	-109.7	-	-	-	-	-
CC(=O)Nc1ccc(NC(=O)c2sc3nc4n(c(=O)c3c2C)CCCCC4)cc1	-	.	-	-	-	-
O=C(CN1CCN(Cc2ccccc2)CC1)Nc1ccc([N+](=O)[O-])cc1C(=O)Nc1ccccc1F	-103	-82	-	-	-	-
O=C(C[n+]1ccc2ccccc2c1)c1ccc(F)cc1	.	.	.	-	-	.
COc1ccc(C(=O)C2CCN(C(=O)c3ccc(OC)cc3)CC2)cc1	-84	-	-	-	-	-
SMILES	KCNH2 3.1 inh	hERG WT inh	TRPML1 blocker	Glioma ERSR ind	TRPML1 agonist	TSG101-PTAP inh
COc1ccccc1N1CCN(Cc2c[nH]c3ccccc23)CC1	-	-	-	-	-	-
Cc1ccc(C)c(S(=O)(=O)N2CCN(C(=O)Cc3c(F)cccc3Cl)CC2)c1	-78	-	-	-	-	-
OC(COc1ccccc1)CN(Cc1ccccc1)CC(O)COc1ccccc1 (stereo not drawn)	-	-	-	-	-	-
O=C(CNC(=O)c1ccncc1)N/N=C/c1cc(Br)ccc1O	.	-	-	-	-	-
CC(C)(C)C(=O)OCc1nc(-c2ccc(C(F)(F)F)cc2)cs1	-92.6	-	-	-	-	-
Cc1ccc(NC(=O)c2ccc3c(c2)S(=O)(=O)c2ccccc2C3=O)cc1S(=O)(=O)N1CCOCC1	-190	-136	-	-	-	-
O=C(CN1CCCCCC1)Nc1ccc(Oc2ccccc2)cc1	-96	-	-	-	?	-
CC(C(O)c1ccccc1)N(C)CCOC(c1ccccc1)c1ccccc1 (stereo not drawn)	.	.	.	-	.	.
COC(=O)[C@@H]1CCCN1Cc1ccc2c(c1)CN(Cc1ccc3c(c1)CCO3)CCO2	.	.	.	-	.	.
O=C1CCN(CCc2ccccc2)CCN1C(CSc1ccc(Br)cc1)Cc1ccccc1 (stereo not drawn)	.	.	-	-	-	.
CCS(=O)(=O)C1=NN2C(=N)/C(=C\c3ccc(OS(=O)(=O)c4ccccc4)cc3)C(=O)N=C2S1	-	-	-	-	-	-
Cc1cc2c(c(-c3cnccn3)c1)OC(CNC(=O)c1cc(C(C)C)[nH]n1)C2 (stereo not drawn)	.	.	.	-	.	.
CC(NC(=O)C1CC1)c1nnc2n1CCN(Cc1cccc(F)c1F)CC2 (stereo not drawn)	.	.	.	-	.	.
c1ccc2nccnc2c1	.	.	.	-	-	.
COc1ccccc1-c1c(C)nn2c(N3CCCCCC3)cc(C)nc12	-	-250	-	-	-	-
Cc1c(O)cc2c(c1O)C(=O)CC(c1ccccc1)O2 (stereo not drawn)	-	-	.	28µM	.	-
N#CC1(NC(=O)COC(=O)c2ccc(Cl)nc2)CCCCC1	-	-	-	-	-	-
CCCCCCCN1CCC(=O)N([C@H](CO)Cc2ccccc2)CC1	-109	?	-	-	-	-
COc1cc(NC(=O)CN2CCCCCC2)cc(OC)c1	-	-	-	-	-	-
Cc1ccc(CNC(=O)C2CC(c3ccccc3C(F)(F)F)=NO2)cc1 (stereo not drawn)	-158	-	-	-	-	?
Cc1ccc(S(=O)(=O)Oc2ccc(/C=C3\C(=N)N4N=C(S(C)(=O)=O)SC4=NC3=O)cc2)cc1	-115	-	-	-	-	-
O=S(=O)(NCc1nnc2n1CCN(Cc1ccccc1Cl)CC2)c1ccccc1	.	.	.	-	.	.
CCOC(=O)C1(Cc2ccccc2C)CCCN(C(=O)COC)C1 (stereo not drawn)	-106.9	-	-	-	-	-
COc1cccc(C(=O)N2CCCc3ccccc32)c1OC	-	-	-	-	-	.
COC(=O)c1c(OCc2cccnc2)cc(=O)n2c1CCN(C(=O)c1ccc(OC)c(F)c1)CC2	.	.	.	-	.	.
